The full list was thinned out, with hits kept by preference.
KDM5B inhibitor: blocks human KDM5B histone demethylase activity; Q9UGL1; KDM5B demethylase, FDH-coupled NADH fluorescence (FDH is formaldehyde dehydrogenase); Potency, µM (top dose mostly 57.7 µM), actives largely listed as inhibitors; 2.6% of 220,000 active; AID 1347165; active = well fitted inhibition curve with a large enough effect; also: 0% is about no effect; nearly all actives have a fitted effect of over 70% in size
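KDM5BΔAP (200 nM final) in 50 mM HEPES pH 7.5, 0.01% Tween-20 was preincubated 10 min at RT with compound over a concentration range. Substrate mix (H3K4me3 12.5 µM, α-KG 25 µM, Fe²⁺, ascorbate, NAD⁺, FDH) was added, and NADH fluorescence change over 30 min gave dose-response curves.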
An asterisk follows results filed as active; i = inactive. Potency is read from the fitted curve at half-maximal effect.

SMILES	KDM5B inhibitor
NCc1cccc(-c2cc(C(F)(F)F)ccc2Cl)c1	89µM*
O=C1NC(=NC2CCCCC2)C2(CCCN(Cc3ccccc3)C2)N1c1cc(F)cc(F)c1 (stereo not drawn)	i
O=C(O)c1cc(Cl)c(Cl)[nH]1	i
CC(=O)C1=C(C)CC2C3CC=C4CC(O)CCC4(C)C3CCC12C (stereo not drawn)	i
C=CCNC(=O)N1CC[C@@H](CC(=O)O)[C@@H](CC2=NCCc3cc(OC)ccc32)C1	35µM*
CCn1ccnc1CN(C)C(=O)c1cc(-c2cnc(C)nc2)nc2cc(F)ccc12	i
Brc1ccc(Oc2ccc3nnnn3n2)cc1	i
COc1ccc(CNC(=O)c2cc3n(n2)CC(c2ccc4c(c2)OCO4)OC3)cc1OC (stereo not drawn)	25µM*
Cc1ccccc1-c1cnc2[nH]cc(CC(=O)Nc3ccn(C)n3)c2c1	32µM*
Cc1nc(C)c(C(=O)N2CCC(Cc3nc(-c4ccccc4)n[nH]3)CC2)s1	i
Cc1noc(C)c1-c1cnc(Nc2ccc(Cl)cn2)c2c1CCO2	28µM*
COC(=O)C(NC(=O)Nc1ccccc1)C12CC3CC(CC(C3)C1)C2 (stereo not drawn)	i
COc1ccc(-c2noc(-c3nc(C)no3)n2)cc1	i
Cc1cn2nc(C(=O)N3CCC(C(=O)NCCc4ccccc4)CC3)cc2c(=O)[nH]1	i
CSCC[C@H](Nc1ncnc2sc3c(c12)CCCC3)C(=O)O	i
Cc1cnc(NC(=O)Cn2ccc3ccc(Br)cc32)s1	i
COc1ccc(C2(c3nc(C4CCOC4)no3)CCCC2)cc1OC (stereo not drawn)	i
Cc1nc2c(cc(Oc3cnccn3)c3ccsc32)s1	i
O=C(CCc1ncc(-c2ccc(F)cc2F)o1)Nc1ccc(N2CCOCC2)cc1N1CCOCC1	i
Cc1cccc(N2CCN(C(=O)c3cnc4c(C)cccn4c3=O)CC2C)c1 (stereo not drawn)	i
CCCn1c(=O)n(CC(=O)Nc2ccc(C(C)CC)cc2)c(=O)c2c1nc(C)n2CCOC (stereo not drawn)	i
O=C(Nc1ccc(F)cc1F)Nc1ncc(Cl)cc1Cl	i
O=C(CCC1CCN(S(=O)(=O)c2ccccc2)CC1)NCc1ccc(F)cc1	i
CC(=O)Nc1ccc(CC(=O)N2CCc3c(c(-c4nncn4CC4CC4)nn3C)C2)cc1	i
CN(Cc1cccnc1)c1nc2c(c(=O)[nH]1)CCN(Cc1ccc(F)c(F)c1)CC2	i
SMILES	KDM5B inhibitor
Clc1ccccc1CN1CC[C@H](c2nnc(-c3ccccc3)o2)C1	i
COc1cccc(OC)c1C(=O)OCc1ccc(Br)cc1	i
CCN1CCC(c2nc3ccc(C)cc3c(=O)[nH]2)CC1	i
COc1ccc(COC(=O)C2=C(C)NC3=C(C(=O)CCC3)C2c2cccc(OC)c2OC)cc1 (stereo not drawn)	i
O=C(CN1C(=O)NC(c2ccc(Cl)cc2)C2=C1COC2=O)Nc1ccc(F)c(Cl)c1 (stereo not drawn)	i
CCN(C)C(C)C(=O)N1CCc2onc(-c3ccc(C(F)(F)F)cc3)c2C1 (stereo not drawn)	i
Cc1cc(C)c2nc(N3CCC(C(=O)NCc4ccccc4C)CC3)sc2c1	i
Cc1nn(-c2ccccc2)c(C)c1CN(C)C(=O)CNC(=O)c1ccc(C(C)(C)C)cc1	i
Cc1ccc(-c2noc([C@@H]3CCCN3C(=O)Cc3ccccc3)n2)cc1	i
Cc1cccc(-c2ccc(C=O)cc2)c1	45µM*
Cc1cc(C)n2nc(C)c(C(=O)N[C@@H]3COCC[C@@H]3OCC3CC3)c2n1	22µM*
Cc1cc(C)c(NC(=O)c2csc3c2CCCC3)c(C)c1	i
CCc1nc2cc(N3CCCC(C(=O)NCc4ccccn4)C3)cnc2nc1CC (stereo not drawn)	i
CCOc1ccccc1C(=O)NCc1nnc2cc(-c3nc(C(C)C)no3)ccn12	14µM*
O=C(CSc1nc(-c2ccccc2)cc(=O)[nH]1)Nc1oncc1-c1ccc(F)cc1	i
Cn1nc(C(=O)Nc2ccnn2Cc2ccc(Cl)cc2Cl)c2ccccc2c1=O	i
CC(C)Cc1ccc(C(=O)O)s1	i
CCc1sc(C(=O)OC(C)C(=O)Nc2cc(C)no2)cc1C (stereo not drawn)	i
O=C(c1ccc(N2CCC(O)CC2)nc1)N1CCC(Oc2cccnc2)CC1	i
Cc1ccc(C(=O)OCC(=O)Nc2ccccc2N2CCCC2=O)c(O)c1	i
CC1(C)CC1(CNC1CCN(c2ccc(C(=O)NCCN3CCOCC3)cc2)CC1)c1ccccc1 (stereo not drawn)	i
Cc1ccc(-c2ccc3nnc(CNC(=O)C4(c5ccccc5)CC4)n3n2)cc1	28µM*
CCCCNC(=O)c1ccc2c(c1)n(Cc1ccc(F)cc1)c(=O)c1ccnn12	22µM*
COc1ccc(C(=O)NCCn2ccn3nc(-c4ccc(C)c(C)c4)cc3c2=O)cc1	18µM*
O=C1Nc2ccc(Br)cc2C(=O)N2CC[C@H](NS(=O)(=O)c3cccs3)C[C@@H]12	i
SMILES	KDM5B inhibitor
O=C(C[C@@H]1O[C@H](CNS(=O)(=O)c2ccccc2)[C@@H](O)[C@H]1O)N1CCN(c2ccccc2)CC1	i
Cc1nc(N2CCCC2)c2c(C(=O)NCc3ccco3)c(C)oc2n1	i
CCNC(=O)C1(CCO)CCN(Cc2ccccc2)C1 (stereo not drawn)	i
Cc1cc(NC(=O)c2ccoc2)ccc1N1CCCC1=O	i
Cn1cnc2cc(-c3cccc4[nH]ncc34)cc(C(=O)NCc3cccnc3)c21	40µM*
Cn1c(=O)c2c(SCC(=O)NCc3ccco3)nc(-c3ccccc3Cl)nc2n(C)c1=O	i
CC1(C)CC(=O)C2=C(C1)OC(N)=C(C#N)C2c1ccc(C2C(C#N)=C(N)OC3=C2C(=O)CC(C)(C)C3)cc1 (stereo not drawn)	i
O=C(NCC1CCCO1)c1ccc(-c2nnc(-c3ccccc3)o2)cc1 (stereo not drawn)	i
COc1ncccc1-c1cnc2[nH]cc(CC(=O)N3CCOCC3)c2c1	35µM*
COc1ccccc1NC(=O)c1nc2ccccc2nc1N1CCOCC1	i
CC(=O)N1C[C@@H]2CCCN3CCC[C@@H]([C@H]23)[C@H]1CCCC(=O)N1CCN(c2ccccn2)CC1	32µM*
CNCC(=O)NC1CCCN(c2ccc(C(F)(F)F)cn2)C1 (stereo not drawn)	28µM*
COc1ccc(F)cc1C1=NN(C(=O)C(C)C)C(c2ccc3nccnc3c2)C1 (stereo not drawn)	i
CCCCNC(=O)Cc1csc2nc(C)c(-c3cc(C)n(-c4ccccc4CC)n3)c(=O)n12	32µM*
O=C1CSc2ccc(S(=O)(=O)Nc3cccc(Cl)c3Cl)cc2N1	i
c1ccc(-c2ccc(CNC3CC3)cc2)cc1	i
CC(NC(=O)CCCNC(=O)C1CC1)c1ccc(C#N)cc1 (stereo not drawn)	i
FC(F)(F)c1ccc(CN2CCCC3(CC(Cc4ccccc4)=NO3)C2)cc1 (stereo not drawn)	i
Cc1ccc(-c2cc3c(=O)n(CCNC(=O)Cc4c[nH]c5ccccc45)ccn3n2)c(C)c1	i
O=C(NC1CCCC1)NC1CCN(c2nc3ncccc3o2)CC1	35µM*
CCn1cnnc1CC1CCN(C(=O)NCc2ccccc2)C1 (stereo not drawn)	i
CCC(=O)Nc1cc(C)c(O)c(-c2nc3cc(CC)ccc3o2)c1	i
CC(C)NC(=O)C1(C)CN(Cc2ccccc2)Cc2ccc(N3CCOCC3)nc21 (stereo not drawn)	28µM*
O=C(c1cccc(F)c1)N1CCC2(CC1)N=C(c1ccccc1)NO2	i
